Reference: PubChem BioAssay (EPA / NIEHS)
Results filed as inconclusive are left out. Calls of active or inactive are those of the source. Rule for the calls, unless noted: active = hit-call score of the fitted dose curve at least 0.9, where 1 is the maximum; inactive = score below 0.9.

Experiments:
[1] = target: Hypoxia-inducible factor 1-alpha (Homo sapiens) (UniProt Q16665); assay: ATG_HIF1a_CIS: Attagene CIS-FACTORIAL HepG2 Assay for human Hypoxia Inducible Factor 1 (HIF1A) (AID 2282951); details: HepG2 Attagene cis-factorial HIF1a reporter transcription; actives raise or lower the signal
In short: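 After 24 h chemical exposure of reporter-transfected HepG2 cells, reporter cDNA was PCR-amplified, labelled by 6-FAM primer extension (2 min 95 C, 20 s 68 C, 10 min 72 C), HpaI-cut (2 h, 37 C) and analysed by CE.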

[2] = target: Hepatocyte nuclear factor 6 (Homo sapiens) (UniProt Q9UBC0); assay: ATG_HNF6_CIS: Attagene CIS-FACTORIAL HepG2 Assay for human Hepatocyte Nuclear Factor 6 (HNF6) (AID 2282952); details: HepG2 Attagene cis-factorial HNF6 reporter transcription; actives raise or lower the signal
In short: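 Reporter mRNA induction or loss in HepG2 after 24 h exposure; transient cis-MRTU transfection; fragments quantified by capillary electrophoresis; bidirectional analysis, DMSO as negative control.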

[3] = target: Heat shock factor protein 1 (Homo sapiens) (UniProt Q00613); assay: ATG_HSE_CIS: Attagene CIS-FACTORIAL HepG2 Assay for human Heat Shock Transcription Factor 1 (HSE) (AID 2282953); details: HepG2 HSE cis-reporter, Attagene RNA transcription; actives raise or lower the signal
In short: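 Cells were transfected with cis-element-driven reporter constructs, dosed for 24 h, then total RNA was reverse-transcribed and reporter cDNA amplified, FAM-labelled and digested with HpaI. Fragments were resolved by capillary electrophoresis; gain or loss was fitted against DMSO.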

[4] = ATG_MRE_CIS: Attagene CIS-FACTORIAL HepG2 Assay for human Metal Responsive Element (MRE) (AID 2282954); details: HepG2 MRE cis-reporter transcription, Attagene multiplex; actives raise or lower the signal
In short: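 HepG2 cells transiently transfected with cis-element-driven reporter units; mRNA measured 24 h after dosing. Reporter transcripts quantified by RT-PCR, FAM labelling, HpaI digestion and capillary electrophoresis; bidirectional fit versus DMSO.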

[5] = ATG_PBREM_CIS: Attagene CIS-FACTORIAL HepG2 Assay for human Phenobarbital-responsive Enhancer Module (PBREM) (AID 2282955); details: HepG2 PBREM cis-reporter, Attagene multiplexed transcription; actives raise or lower the signal
In short: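 Measures endogenous factor action on a phenobarbital-responsive enhancer module. HepG2 transiently carrying cis reporters, 24 h treatment, mRNA read-out by RT-PCR plus capillary electrophoresis.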

[6] = target: Paired box protein Pax-6 (Homo sapiens) (UniProt P26367); assay: ATG_Pax6_CIS: Attagene CIS-FACTORIAL HepG2 Assay for human Paired Box 6 (PAX6) (AID 2282956); details: HepG2 CIS-FACTORIAL PAX6 reporter transcription, RNA readout; actives raise or lower the signal
In short: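 Multiplexed cis-reporter HepG2 system; 24 h treatment; reporter mRNA read by RT-PCR/CE fluorescence; bidirectional fit vs DMSO.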

[7] = ATG_PXRE_CIS: Attagene CIS-FACTORIAL HepG2 Assay for human Pregnane X Receptor Element (PXRE) (AID 2282957); details: HepG2 Attagene CIS-FACTORIAL PXRE reporter, mRNA; actives raise or lower the signal
In short: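 Transiently transfected HepG2 cells were dosed and incubated for 24 h. RNA was then isolated, DNase-treated, reverse-transcribed and reporter sequences amplified. Labeled, HpaI-digested fragments were quantified by capillary electrophoresis against DMSO.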

[8] = ATG_PPRE_CIS: Attagene CIS-FACTORIAL HepG2 Assay for human Peroxisome Proliferator-activated Response Element (PPRE) (AID 2282958); details: HepG2 PPRE cis-element reporter, Attagene transcription factor profiling; actives raise or lower the signal
In short: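 PPRE activity in HepG2: transient cis-reporter transfection, 24 h compound incubation, reporter mRNA by RT-PCR and CE fluorescence; gain/loss fitted against DMSO.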

[9] = ATG_RORE_CIS: Attagene CIS-FACTORIAL HepG2 Assay for human RAR-related Orphan Receptor Element (RORE) (AID 2282959); details: HepG2 Attagene cis-factorial RORE reporter, mRNA; actives raise or lower the signal
In short: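 A 24-hour exposure of transfected HepG2 hepatoma cells precedes RNA isolation and reporter RT-PCR. Labeled products are digested with HpaI and resolved by capillary electrophoresis, with gain or loss of signal scored relative to DMSO.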

[10] = ATG_Sox_CIS: Attagene CIS-FACTORIAL HepG2 Assay for human SRY-box transcription factor (SOX) (AID 2282960); details: HepG2 Attagene cis-factorial SOX reporter, mRNA; actives raise or lower the signal
In short: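 HepG2, cis reporter units, 24 h exposure. Reporter mRNA: RT-PCR → FAM labelling → HpaI → CE fluorescence. Bidirectional fit vs DMSO.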

[11] = target: Transcription factor Sp1 (Homo sapiens) (UniProt P08047); assay: ATG_Sp1_CIS: Attagene CIS-FACTORIAL HepG2 Assay for human Specificity Protein 1 (Sp1) (AID 2282961); details: HepG2 Sp1 cis-reporter transcription, actives raise or lower the signal
In short: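 Liver-derived HepG2 cells, cis-element reporter library, 24 h treatment; RNA isolated, cDNA amplified with reporter-specific primers, FAM-labeled fragments sized on capillary analyzer. DMSO baseline, bidirectional curve fit.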

[12] = ATG_SREBP_CIS: Attagene CIS-FACTORIAL HepG2 Assay for human Sterol Regulatory Element Binding (SREBP) (AID 2282962); details: HepG2 Attagene cis-factorial SREBP reporter, mRNA; actives raise or lower the signal
In short: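 mRNA induction of transfected cis-promoter reporters in HepG2 cells, 24 h post-dose. Detection: RT-PCR with 6-FAM-labelled products, HpaI digest, capillary electrophoresis. DMSO served as negative control and baseline.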

[13] = target: Signal transducer and activator of transcription 3 (Homo sapiens) (UniProt P40763); assay: ATG_STAT3_CIS: Attagene CIS-FACTORIAL HepG2 Assay for human Signal Transducer and Activator of Transcription 3 (STAT3) (AID 2282963); details: HepG2, Attagene cis-factorial STAT3 reporter transcription; actives raise or lower the signal
In short: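 HepG2 cells transiently transfected with multiple cis-element-driven reporter units report endogenous transcription factor activity. After 24 h compound exposure, reporter mRNA is measured by RT-PCR, 6-FAM labelling, HpaI digestion and capillary electrophoresis. Fitted bidirectionally versus DMSO.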

[14] = ATG_TA_CIS: Attagene CIS-FACTORIAL HepG2 Assay for human TA Basal Promoter (AID 2282964); details: HepG2 Attagene CIS-factorial TA basal promoter reporter; actives raise or lower the signal
In short: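 Steps: transfect HepG2 with MRTUs; dose 24 h; isolate RNA, DNase-treat, reverse-transcribe; PCR and FAM-label reporter cDNA; digest with HpaI 2h at 37 C; run capillary electrophoresis. Activity fitted both directions against DMSO.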

[15] = ATG_TCF_b_cat_CIS: Attagene CIS-FACTORIAL HepG2 Assay for human T-Cell-Factor with beta-catenin (TCF/b-cat) (AID 2282965); details: HepG2 TCF/beta-catenin cis-reporter transcription, actives raise or lower the signal
In short: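 HepG2, transient MRTU transfection, cis-element-driven reporters (endogenous TFs). 24 h compound exposure. Readout: reporter mRNA by RT-PCR + 6-FAM primer extension, HpaI digest, capillary electrophoresis. Gain/loss fit vs DMSO baseline.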

[16] = ATG_TAL_CIS: Attagene CIS-FACTORIAL HepG2 Assay for human TAL Basal Promoter (AID 2282966); details: HepG2 Attagene cis-factorial TAL promoter reporter; actives raise or lower the signal;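 note: background control endpoint measuring basal TAL promoter reporter mRNA not a specific factor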
In short: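 Readout: reporter mRNA, fluorescence by CE. System: HepG2, transient multi-reporter transfection, endogenous TF activity. Exposure: 24 h. Analysis: bidirectional, DMSO-normalized; background control.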

[17] = ATG_TGFb_CIS: Attagene CIS-FACTORIAL HepG2 Assay for human Transforming Growth Factor (TGF) (AID 2282967); details: HepG2 Attagene CIS TGFb reporter, mRNA transcription; actives raise or lower the signal
In short: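 Cells were dosed for 24 hours, after which total RNA was reverse-transcribed and reporter sequences amplified, labeled and sized by capillary electrophoresis. Activity was fitted in both directions against DMSO.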

[18] = ATG_VDRE_CIS: Attagene CIS-FACTORIAL HepG2 Assay for human Vitamin D Receptor Element (VDRE) (AID 2282968); details: HepG2 VDRE cis-reporter transcription, actives raise or lower the signal
In short: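 Transiently transfected HepG2 cells carrying cis-regulated reporter transcription units were exposed for 24 h. Reporter mRNA was measured by RT-PCR with fluorescent labelling and capillary electrophoresis, and fitted in both directions against DMSO.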

[19] = target: Nuclear receptor subfamily 1 group I member 3 (Homo sapiens) (UniProt Q14994); assay: ATG_CAR_TRANS: Attagene TRANS-FACTORIAL HepG2 Assay for human Constitutive Androstane Receptor (CAR) (AID 2282969; active = hit-call score of the fitted dose curve at least 0.9, where 1 is the maximum;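 note: activators raise reporter mRNA above DMSO so AC50 marks induction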); details: HepG2 Attagene TRANS-FACTORIAL CAR reporter
In short: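 HepG2 cells transiently transfected with GAL4-UAS reporter units; TRANS format reads activity of exogenous chimeric NR-Gal4 protein. After 24 h dosing, reporter mRNA quantified by RT-PCR, 6-FAM labelling and capillary electrophoresis; gain of signal fitted against DMSO.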

[20] = target: Estrogen receptor (Homo sapiens) (UniProt P03372); assay: ATG_ERa_TRANS: Attagene TRANS-FACTORIAL HepG2 Assay for human Estrogen Receptor alpha (ERa) (AID 2282970; active = hit-call score of the fitted dose curve at least 0.9, where 1 is the maximum); details: HepG2 Attagene TRANS ERa GAL4 reporter, mRNA
In short: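 Transactivation via ERa-Gal4 chimera in HepG2; 24 hour incubation; reporter mRNA detected by fluorescence RT-PCR and capillary electrophoresis.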

Measured: AC50

Transcription factor Sp1 (Homo sapiens), sequence (P08047 whole entry, looked up, the tested form may be a part): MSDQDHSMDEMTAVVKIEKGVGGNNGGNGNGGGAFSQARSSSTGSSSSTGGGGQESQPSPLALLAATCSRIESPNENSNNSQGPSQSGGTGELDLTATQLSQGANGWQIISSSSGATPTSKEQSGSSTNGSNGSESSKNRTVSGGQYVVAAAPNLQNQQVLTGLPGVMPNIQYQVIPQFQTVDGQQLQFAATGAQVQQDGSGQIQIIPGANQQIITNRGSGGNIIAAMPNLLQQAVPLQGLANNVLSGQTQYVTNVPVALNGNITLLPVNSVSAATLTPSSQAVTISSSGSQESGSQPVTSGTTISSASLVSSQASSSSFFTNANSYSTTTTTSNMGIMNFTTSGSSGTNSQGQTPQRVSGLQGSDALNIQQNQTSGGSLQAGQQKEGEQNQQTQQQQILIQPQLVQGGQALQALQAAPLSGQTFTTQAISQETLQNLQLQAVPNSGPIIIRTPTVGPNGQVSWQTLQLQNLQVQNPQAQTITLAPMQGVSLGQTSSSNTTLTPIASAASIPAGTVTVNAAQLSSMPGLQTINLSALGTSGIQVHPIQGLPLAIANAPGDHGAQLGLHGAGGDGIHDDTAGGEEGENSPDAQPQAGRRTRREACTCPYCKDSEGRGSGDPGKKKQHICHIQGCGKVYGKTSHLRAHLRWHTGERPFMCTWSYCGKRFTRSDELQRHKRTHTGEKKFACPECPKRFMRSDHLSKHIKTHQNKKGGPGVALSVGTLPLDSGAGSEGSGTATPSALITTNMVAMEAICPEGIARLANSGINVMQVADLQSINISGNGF
Paired box protein Pax-6 (Homo sapiens), sequence (P26367 whole entry, looked up): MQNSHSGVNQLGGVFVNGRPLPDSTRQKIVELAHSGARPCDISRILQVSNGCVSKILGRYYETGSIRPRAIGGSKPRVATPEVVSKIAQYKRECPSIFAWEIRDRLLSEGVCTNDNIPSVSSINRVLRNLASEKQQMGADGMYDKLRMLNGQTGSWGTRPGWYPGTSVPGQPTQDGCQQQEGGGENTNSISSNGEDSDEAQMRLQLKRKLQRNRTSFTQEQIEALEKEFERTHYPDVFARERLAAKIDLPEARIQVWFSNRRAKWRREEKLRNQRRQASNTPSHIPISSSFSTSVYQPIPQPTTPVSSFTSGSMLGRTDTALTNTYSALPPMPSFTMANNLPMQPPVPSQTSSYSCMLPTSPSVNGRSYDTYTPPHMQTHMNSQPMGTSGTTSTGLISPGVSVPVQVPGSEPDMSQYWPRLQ
Heat shock factor protein 1 (Homo sapiens), sequence (Q00613 whole entry, looked up, the tested form may be a part): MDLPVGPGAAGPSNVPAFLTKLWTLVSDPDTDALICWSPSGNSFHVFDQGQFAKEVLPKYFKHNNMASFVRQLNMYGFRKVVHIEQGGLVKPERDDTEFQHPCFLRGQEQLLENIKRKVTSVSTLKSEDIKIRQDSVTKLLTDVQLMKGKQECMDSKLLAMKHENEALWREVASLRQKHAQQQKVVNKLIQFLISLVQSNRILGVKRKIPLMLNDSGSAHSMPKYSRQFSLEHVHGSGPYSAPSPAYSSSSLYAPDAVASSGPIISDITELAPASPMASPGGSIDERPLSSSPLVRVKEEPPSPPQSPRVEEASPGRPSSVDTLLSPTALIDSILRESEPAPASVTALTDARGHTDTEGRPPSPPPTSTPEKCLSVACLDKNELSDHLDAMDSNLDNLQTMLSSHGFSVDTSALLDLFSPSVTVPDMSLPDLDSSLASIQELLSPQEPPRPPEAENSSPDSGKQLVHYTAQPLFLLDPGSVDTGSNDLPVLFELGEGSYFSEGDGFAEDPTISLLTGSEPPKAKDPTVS
Nuclear receptor subfamily 1 group I member 3 (Homo sapiens), sequence (Q14994 whole entry, looked up, the tested form may be a part): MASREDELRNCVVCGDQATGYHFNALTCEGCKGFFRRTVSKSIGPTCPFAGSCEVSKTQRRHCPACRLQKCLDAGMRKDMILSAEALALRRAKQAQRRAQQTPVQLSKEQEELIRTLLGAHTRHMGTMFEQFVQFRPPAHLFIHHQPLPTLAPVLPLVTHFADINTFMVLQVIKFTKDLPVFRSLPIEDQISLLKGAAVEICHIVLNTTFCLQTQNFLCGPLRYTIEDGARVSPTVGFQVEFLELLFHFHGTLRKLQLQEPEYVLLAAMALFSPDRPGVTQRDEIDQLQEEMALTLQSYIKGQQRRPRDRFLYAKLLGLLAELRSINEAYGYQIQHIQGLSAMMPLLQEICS
Hepatocyte nuclear factor 6 (Homo sapiens), sequence (Q9UBC0 whole entry, looked up, the tested form may be a part): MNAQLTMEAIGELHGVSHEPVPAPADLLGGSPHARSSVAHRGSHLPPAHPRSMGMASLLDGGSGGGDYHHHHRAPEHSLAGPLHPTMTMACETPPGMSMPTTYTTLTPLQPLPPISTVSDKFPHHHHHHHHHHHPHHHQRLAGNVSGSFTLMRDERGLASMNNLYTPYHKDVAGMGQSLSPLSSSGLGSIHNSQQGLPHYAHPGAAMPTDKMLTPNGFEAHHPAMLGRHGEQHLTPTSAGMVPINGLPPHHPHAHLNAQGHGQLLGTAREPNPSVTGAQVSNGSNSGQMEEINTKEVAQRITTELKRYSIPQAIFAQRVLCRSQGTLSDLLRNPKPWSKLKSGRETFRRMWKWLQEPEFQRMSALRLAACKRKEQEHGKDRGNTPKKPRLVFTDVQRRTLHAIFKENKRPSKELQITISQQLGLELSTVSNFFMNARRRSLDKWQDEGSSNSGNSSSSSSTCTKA
Signal transducer and activator of transcription 3 (Homo sapiens), sequence (P40763 whole entry, looked up): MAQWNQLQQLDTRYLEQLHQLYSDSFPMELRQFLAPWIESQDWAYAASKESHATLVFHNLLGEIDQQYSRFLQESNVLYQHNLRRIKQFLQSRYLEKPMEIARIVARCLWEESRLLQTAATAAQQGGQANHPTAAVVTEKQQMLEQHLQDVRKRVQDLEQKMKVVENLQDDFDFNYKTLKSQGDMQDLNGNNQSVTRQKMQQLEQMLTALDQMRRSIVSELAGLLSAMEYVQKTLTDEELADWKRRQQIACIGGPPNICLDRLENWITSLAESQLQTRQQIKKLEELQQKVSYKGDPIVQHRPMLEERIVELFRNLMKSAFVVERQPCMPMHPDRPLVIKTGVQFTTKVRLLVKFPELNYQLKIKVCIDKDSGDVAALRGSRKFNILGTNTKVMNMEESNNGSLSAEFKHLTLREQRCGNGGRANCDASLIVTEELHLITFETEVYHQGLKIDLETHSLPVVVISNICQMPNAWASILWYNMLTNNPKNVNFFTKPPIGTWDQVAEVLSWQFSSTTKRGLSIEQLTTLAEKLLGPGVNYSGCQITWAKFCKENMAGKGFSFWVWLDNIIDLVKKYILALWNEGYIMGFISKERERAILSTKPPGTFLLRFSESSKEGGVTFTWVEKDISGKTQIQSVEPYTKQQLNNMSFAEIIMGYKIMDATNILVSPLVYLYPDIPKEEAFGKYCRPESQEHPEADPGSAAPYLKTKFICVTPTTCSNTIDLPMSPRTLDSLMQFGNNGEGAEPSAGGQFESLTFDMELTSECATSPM
Hypoxia-inducible factor 1-alpha (Homo sapiens), sequence (Q16665 whole entry, looked up): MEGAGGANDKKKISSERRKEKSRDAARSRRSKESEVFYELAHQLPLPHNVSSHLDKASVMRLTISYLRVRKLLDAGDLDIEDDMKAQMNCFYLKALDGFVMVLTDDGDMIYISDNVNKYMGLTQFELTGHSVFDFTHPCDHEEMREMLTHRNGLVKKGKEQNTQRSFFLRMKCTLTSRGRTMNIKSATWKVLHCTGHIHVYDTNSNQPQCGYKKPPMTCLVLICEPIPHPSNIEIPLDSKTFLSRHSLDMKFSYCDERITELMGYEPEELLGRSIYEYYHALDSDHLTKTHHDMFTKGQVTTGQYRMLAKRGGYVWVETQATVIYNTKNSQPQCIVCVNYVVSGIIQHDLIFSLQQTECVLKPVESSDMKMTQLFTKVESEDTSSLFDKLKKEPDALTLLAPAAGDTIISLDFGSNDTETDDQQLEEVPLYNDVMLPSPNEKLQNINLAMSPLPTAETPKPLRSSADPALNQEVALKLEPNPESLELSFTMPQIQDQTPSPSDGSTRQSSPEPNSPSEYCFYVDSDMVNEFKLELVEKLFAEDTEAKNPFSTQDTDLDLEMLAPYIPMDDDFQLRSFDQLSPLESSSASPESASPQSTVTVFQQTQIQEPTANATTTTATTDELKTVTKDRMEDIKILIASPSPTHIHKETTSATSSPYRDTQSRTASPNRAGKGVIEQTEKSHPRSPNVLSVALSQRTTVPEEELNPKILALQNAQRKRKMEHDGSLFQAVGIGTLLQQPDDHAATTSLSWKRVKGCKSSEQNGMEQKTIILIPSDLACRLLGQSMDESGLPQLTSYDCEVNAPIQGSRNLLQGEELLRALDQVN
Estrogen receptor (Homo sapiens), sequence (P03372 whole entry, looked up, the tested form may be a part): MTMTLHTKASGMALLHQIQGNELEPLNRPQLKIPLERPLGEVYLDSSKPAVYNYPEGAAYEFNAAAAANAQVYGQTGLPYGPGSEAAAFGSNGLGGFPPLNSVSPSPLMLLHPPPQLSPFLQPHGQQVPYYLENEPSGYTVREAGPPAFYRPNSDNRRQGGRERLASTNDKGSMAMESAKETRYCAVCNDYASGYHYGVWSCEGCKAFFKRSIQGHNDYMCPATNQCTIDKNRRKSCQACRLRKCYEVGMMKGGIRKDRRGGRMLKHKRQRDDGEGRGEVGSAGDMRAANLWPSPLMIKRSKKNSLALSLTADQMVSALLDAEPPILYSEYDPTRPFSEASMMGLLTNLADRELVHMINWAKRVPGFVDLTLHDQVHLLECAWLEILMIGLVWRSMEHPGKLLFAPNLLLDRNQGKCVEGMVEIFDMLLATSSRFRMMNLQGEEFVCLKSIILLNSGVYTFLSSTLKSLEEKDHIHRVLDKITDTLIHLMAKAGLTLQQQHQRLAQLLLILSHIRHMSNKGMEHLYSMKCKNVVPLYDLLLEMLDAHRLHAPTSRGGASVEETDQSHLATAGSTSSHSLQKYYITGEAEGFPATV

CC(C)[C@H](C(=O)OC(C#N)c1cccc(Oc2ccccc2)c1)c1ccc(OC(F)F)cc1 (some centres undefined)
inactive: [1] | [2] | [3] | [4] | [6] | [8] | [9] | [10] | [11] | [12] | [13] | [14] | [15] | [16] | [17]
active: [5] 1.18 µM | [7] 0.396 µM | [18] 1.08 µM

Oc1c(Br)cc(Br)cc1Br
active: [4] 78.7 µM | [5] 20.9 µM | [7] 5.82 µM | [8] 51.2 µM | [9] 40.6 µM | [11] 25.9 µM | [14] 65.7 µM | [17] 156 µM
inactive: [1] | [2] | [3] | [6] | [10] | [12] | [13] | [15] | [16]

C[CH2][Hg][S]c1ccccc1C(=O)O
inactive: [1] | [3] | [5] | [13] | [14] | [17]
active: [2] 4.19 µM | [4] 3.71 µM | [6] 4.42 µM | [7] 5.8 µM | [8] 0.814 µM | [9] 2.97 µM | [10] 2.56 µM | [11] 1.51 µM | [12] 2.66 µM | [15] 6.54 µM | [16] 1.87 µM | [18] 3 µM

c1cc[c]([Sb]([c]2ccccc2)[c]2ccccc2)cc1
active: [7] 2.1 µM | [17] 41.1 µM
inactive: [1] | [2] | [3] | [4] | [5] | [6] | [8] | [9] | [10] | [11] | [12] | [13] | [14] | [15] | [16] | [18] | [19]

C=CC(=O)[O][Sn]([CH2]CCC)([CH2]CCC)[CH2]CCC
active: [2] 0.657 µM | [3] 0.645 µM | [4] 0.412 µM | [5] 0.321 µM | [6] 0.52 µM | [7] 0.744 µM | [8] 0.00687 µM | [10] 0.67 µM | [11] 0.504 µM | [12] 0.189 µM | [13] 0.657 µM | [17] 0.367 µM | [18] 0.266 µM
inactive: [1] | [9] | [14] | [15] | [16]

O=C(NC(=O)c1c(F)cccc1F)Nc1ccc(Cl)cc1
inactive: [1] | [2] | [3] | [4] | [5] | [6] | [7] | [8] | [9] | [10] | [11] | [12] | [13] | [14] | [15] | [16] | [17] | [18] | [19] | [20]

Cc1cccc(N=Nc2ccc(N(C)C)cc2)c1
active: [7] 10.5 µM | [18] 19.8 µM
inactive: [1] | [2] | [3] | [4] | [5] | [6] | [8] | [9] | [10] | [11] | [12] | [13] | [14] | [15] | [16] | [17] | [19]
